In PubChem BioAssay (EPA / NIEHS) one finds outcome and AC50 data, which are given here for 9 molecules.

Results filed as inconclusive are left out. Activity calls are given as the source filed them. The calls were made as follows, unless noted: active = hit-call score of the fitted dose curve at least 0.9, where 1 is the maximum; inconclusive = response in the unintended direction; inactive = score below 0.9.

For test [1], the target named is Bile acid receptor (Homo sapiens) (UniProt Q96RI1). Kind of test: ATG_IR1_CIS: Attagene CIS-FACTORIAL HepG2 Assay for human Nuclear Receptor Subfamily 1 Group H Member 4 (NR1H4), IR1 submotif (AID 2282946; active = hit-call score of the fitted dose curve at least 0.9, where 1 is the maximum; inactive = score below 0.9). Particulars: IR1 reporter transcription, actives raise or lower the signal. A digest of the protocol: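 Cells (human HepG2) carry transiently transfected cis-promoter reporter transcription units. Compounds are incubated 24 h, total RNA is reverse-transcribed and amplified, and labelled fragments are resolved by capillary electrophoresis. Curves use DMSO as baseline.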
Chain of Bile acid receptor (Homo sapiens) (Q96RI1 whole entry, looked up, the tested form may be a part): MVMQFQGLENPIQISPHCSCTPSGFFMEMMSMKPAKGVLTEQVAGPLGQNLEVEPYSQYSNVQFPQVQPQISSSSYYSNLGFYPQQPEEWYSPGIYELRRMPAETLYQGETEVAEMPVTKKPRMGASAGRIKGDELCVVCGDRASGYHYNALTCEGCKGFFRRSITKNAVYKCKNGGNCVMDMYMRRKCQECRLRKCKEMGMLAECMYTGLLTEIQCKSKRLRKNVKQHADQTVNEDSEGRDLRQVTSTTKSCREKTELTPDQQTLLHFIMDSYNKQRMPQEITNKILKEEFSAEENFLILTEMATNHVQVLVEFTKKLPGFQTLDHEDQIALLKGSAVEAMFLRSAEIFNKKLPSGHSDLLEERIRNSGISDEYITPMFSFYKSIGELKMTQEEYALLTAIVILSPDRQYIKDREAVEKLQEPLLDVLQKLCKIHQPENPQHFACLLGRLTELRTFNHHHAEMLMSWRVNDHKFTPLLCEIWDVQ

Test [2] in a line: ATG_M_19_TRANS: Attagene TRANS-FACTORIAL HepG2 Assay for M19 Transcription Factor (Internal Marker) (AID 2282974). Particulars: HepG2 Attagene TRANS-FACTORIAL M19 internal marker reporter. A digest of the protocol: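 Gain-of-signal in reporter mRNA, relative to DMSO, was scored from capillary electrophoresis fluorescence. HepG2 cells carried transiently transfected multiple reporter transcription units and were incubated with test chemicals for 24 h.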

The target in test [3] is Oxysterols receptor LXR-alpha (Homo sapiens) (UniProt Q13133). Kind of test: ATG_LXRa_TRANS: Attagene TRANS-FACTORIAL HepG2 Assay for human Liver X Receptor alpha (LXRa) (AID 2282980). The note with it: HepG2 Attagene TRANS reporter, LXRa transactivation. A digest of the protocol: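 Transient HepG2 transfectants, 24 h dosing, RT-PCR/CE mRNA reporter quantitation; gain-of-signal vs DMSO.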
Chain of Oxysterols receptor LXR-alpha (Homo sapiens) (Q13133 whole entry, looked up): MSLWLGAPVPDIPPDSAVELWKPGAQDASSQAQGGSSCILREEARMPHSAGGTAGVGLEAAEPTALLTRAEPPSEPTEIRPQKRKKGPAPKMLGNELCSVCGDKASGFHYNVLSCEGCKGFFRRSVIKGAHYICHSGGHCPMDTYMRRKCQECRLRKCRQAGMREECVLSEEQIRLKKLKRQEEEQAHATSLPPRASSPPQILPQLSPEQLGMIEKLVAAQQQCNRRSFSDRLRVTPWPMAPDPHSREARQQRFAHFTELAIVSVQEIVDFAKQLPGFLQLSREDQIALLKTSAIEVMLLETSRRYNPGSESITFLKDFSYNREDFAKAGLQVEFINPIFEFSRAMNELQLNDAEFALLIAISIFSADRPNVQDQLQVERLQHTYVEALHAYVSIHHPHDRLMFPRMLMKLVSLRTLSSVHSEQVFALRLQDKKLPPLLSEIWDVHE

Test [4] addresses Hepatocyte nuclear factor 4-alpha (Homo sapiens) (UniProt P41235). Kind of test: ATG_HNF4a_TRANS: Attagene TRANS-FACTORIAL HepG2 Assay for human Hepatocyte Nuclear Factor 4 alpha (HNF4a) (AID 2282982). Particulars: HepG2 HNF4a transactivation reporter, mRNA readout. The method, boiled down:
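Readout is fluorescent reporter-transcript fragments resolved by capillary electrophoresis after RT-PCR from HepG2 cells dosed for 24 h. Cells carried transfected GAL4-UAS reporter constructs measuring exogenous NR-GAL4 chimera activity; DMSO served as baseline.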

In test [5] the target is Nuclear receptor subfamily 4 group A member 2 (Homo sapiens) (UniProt P43354). Kind of test: ATG_NURR1_TRANS: Attagene TRANS-FACTORIAL HepG2 Assay for human Nuclear Receptor Related Protein 1 (NURR1) (AID 2282985). Particulars: HepG2 Attagene TRANS reporter, mRNA readout. A digest of the protocol:
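Transient transfection of HepG2, human liver cells, with multiple GAL4-UAS reporter transcription units. Cells dosed 24 h, RNA isolated, reverse-transcribed, PCR-amplified, FAM-labelled, HpaI-digested, sized by capillary electrophoresis. DMSO served as negative control.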

In test [6] the target is Nuclear receptor subfamily 1 group I member 2 (Homo sapiens) (UniProt O75469). Description: ATG_PXR_TRANS: Attagene TRANS-FACTORIAL HepG2 Assay for human Pregnane X Receptor (PXR) (AID 2283008). The method, boiled down:
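HepG2 cells transiently transfected with multiple reporter units, here a PXR-GAL4 chimera driving a GAL4-UAS reporter; 24 h compound exposure. Reporter mRNA measured by RT-PCR, FAM labelling and capillary electrophoresis; gain of signal fitted against DMSO baseline.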

Test [7] concerns the target human RAR-related Orphan Receptor gamma (RORg), RORC (gene 6097) (UniProt P51449). Kind of test: ATG_RORg_TRANS: Attagene TRANS-FACTORIAL HepG2 Assay for human RAR-related Orphan Receptor gamma (RORg) (AID 2283011). The method, boiled down: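 Activity is scored as increase in GAL4-UAS reporter mRNA over DMSO, detected by fluorescent RT-PCR and capillary electrophoresis in HepG2 cells transiently expressing a RORg-Gal4 chimera, 24 h after dosing.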

Test [8] can be described thus: ATG_XTT_Cytotoxicity: Cytotoxicity Assessment in the Attagene TRANS-FACTORIAL HepG2 Assay (AID 2283584).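 As to AC50: XTT signal for cell number as viability in transfected HepG2 cells; cells exposed to compound for 24 h before reading; active means loss of viability signal versus DMSO baseline.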 A digest of the protocol: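 Transfect HepG2 with GAL4-UAS reporter units, dose compound, incubate 24 h, then measure viable cell number by XTT. Fit concentration response against DMSO baseline.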
Test [9] addresses Cellular tumor antigen p53 (Homo sapiens) (UniProt P04637). Kind of test: TOX21_p53_BLA_p2_ratio: Tox21 HCT-116 p53 Agonism Beta-lactamase Assay, Ratio, Phase 2 (AID 2283592). The method, boiled down: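 An inducible beta-lactamase reporter in HCT116 cells signals p53 pathway activation. After 16 h chemical exposure at 37C, cells load CCF4-AM substrate for 2 h at room temperature; activity is the cleaved/uncleaved emission ratio relative to DMSO.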

The nature of test [10]: TOX21_p53_BLA_p3_viability: Viability Assessment in the Tox21 HCT-116 p53 Agonism Beta-lactamase Assay, Phase 3 (AID 2283593).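 Also: cells exposed to compound for 16 h before reading.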 A digest of the protocol: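 Cellular ATP was quantified by CellTiter-Glo luminescence, read after 30 min at room temperature. Beforehand, HCT116 cells (4000/well) received compound 5 h post-seeding, 217-fold diluted from DMSO, then incubated 16 h at 37C.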

Test [11] is described as follows: TOX21_p53_BLA_p4_viability: Viability Assessment in the Tox21 HCT-116 p53 Agonism Beta-lactamase Assay, Phase 4 (AID 2283597).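 Also: hits lower the luminescence signal meaning cytotoxicity.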 The method, boiled down: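 Compound exposure of HCT116 cells lasts 16 h at 37C, 5% CO2, with DMSO stocks diluted 217-fold. Cellular ATP is then quantified by CellTiter-Glo luminescence after 30 min at room temperature.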
The nature of test [12]: TOX21_p53_BLA_p5_viability: Viability Assessment in the Tox21 HCT-116 p53 Agonism Beta-lactamase Assay, Phase 5 (AID 2283600). A digest of the protocol: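 Counter-readout for cytotoxicity: ATP-dependent luminescence from CellTiter-Glo, read in the beta-lactamase wells after 30 min at RT, following a 16 h compound exposure at 37C.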
The nature of test [13]: CCTE_Harrill_HTTr_Viability_MCF7: CCTE's 6-hour Cell Viability Assessment for the High-Throughput Transcriptomics (HTTr) Platform, in MCF-7 cells cultured in DMEM + 10% fetal bovine serum, Harrill Lab (AID 2284010; active = hit-call score of the fitted dose curve at least 0.9, where 1 is the maximum; inactive = score below 0.9). A digest of the protocol: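 MCF-7 cells in DMEM + 10% FBS, 384-well, exposed 6 h to an eight-point dilution series. Membrane integrity scored by high-content imaging of propidium iodide exclusion; bidirectional fit versus DMSO.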

The nature of test [14]: ATG_GAL4_TRANS: Attagene TRANS-FACTORIAL HepG2 Assay for GAL4 (Internal Marker) (AID 2282976). Particulars: HepG2 Attagene TRANS GAL4 internal marker reporter. The method, boiled down:
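Fluorescence from capillary electrophoresis of labelled RT-PCR products quantifies reporter mRNA induction after 24 h dosing of HepG2 cells carrying transfected GAL4-UAS reporter transcription units. Vehicle DMSO serves as baseline.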

Test [15] deals with human Vitamin D Receptor (VDR), VDR (gene 7421) (UniProt P11473). Description: ATG_VDR_TRANS: Attagene TRANS-FACTORIAL HepG2 Assay for human Vitamin D Receptor (VDR) (AID 2283022). A digest of the protocol:
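Fluorescence of labelled reporter cDNA fragments, resolved by capillary electrophoresis, gives mRNA induction after 24 h treatment of HepG2 cells carrying transfected Gal4-fusion reporter units. Activity is fitted in the positive direction with DMSO as baseline.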

Test [16] in a line: ACEA_ER_AUC_viability: ACEA Biosciences xCELLigence Real-Time Cell Analysis on Estrogen Receptor Agonism for Viability (AID 2283782).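 Also: continuous compound exposure with impedance area under curve over 80 h; hit means loss of impedance signal meaning reduced cell growth or viability.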 The method, boiled down: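 T-47D; phenol red-free RPMI1640 + 10% CS-FBS; 8 conc., 1:4 serial, max 100 uM final, ≤0.5% DMSO; n = 2; continuous exposure; impedance monitored to 80 h post-dose; AUC vs DMSO.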
The target of test [17] is human RAR-related Orphan Receptor beta (RORb), RORB (gene 6096) (UniProt Q92753). Kind of test: ATG_RORb_TRANS: Attagene TRANS-FACTORIAL HepG2 Assay for human RAR-related Orphan Receptor beta (RORb) (AID 2283010). A digest of the protocol:
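HepG2 cells transiently transfected with GAL4-UAS reporter units expressing chimeric NR-Gal4 protein; reporter mRNA measured 24 h after dosing by RT-PCR, 6-FAM labelling and capillary electrophoresis. Gain-of-signal fitted relative to DMSO baseline.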

Test [18] has as its target human Thyroid Receptor alpha (THRa1), THRA (gene 7067) (UniProt P10827). Kind of test: ATG_THRa1_TRANS: Attagene TRANS-FACTORIAL HepG2 Assay for human Thyroid Receptor alpha (THRa1) (AID 2283014). A digest of the protocol:
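First, HepG2 cells receive multiple GAL4-UAS reporter units and the chimeric receptor. They are then dosed for 24 h, after which RNA is reverse-transcribed, amplified, labelled, HpaI-cut and sized by capillary electrophoresis; gain relative to DMSO is scored.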

Test [19] deals with Retinoic acid receptor alpha (Homo sapiens) (UniProt P10276). Description: ATG_DR5_RAR_CIS: Attagene CIS-FACTORIAL HepG2 Assay for human Retinoic Acid Receptor Alpha (RARE), DR5 submotif (AID 2282934; active = hit-call score of the fitted dose curve at least 0.9, where 1 is the maximum; inactive = score below 0.9). The note with it: HepG2 Attagene cis-factorial RARE DR5 reporter, mRNA; actives raise or lower the signal. The method, boiled down:
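Transient MRTU transfection of HepG2; 24 h compound treatment; TriZol RNA, oligo(dT) RT, PCR, FAM labelling, capillary electrophoresis. Bidirectional fit vs DMSO. Endogenous TF activity at DR5 RARE.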

Chain of Nuclear receptor subfamily 4 group A member 2 (Homo sapiens) (P43354 whole entry, looked up, the tested form may be a part): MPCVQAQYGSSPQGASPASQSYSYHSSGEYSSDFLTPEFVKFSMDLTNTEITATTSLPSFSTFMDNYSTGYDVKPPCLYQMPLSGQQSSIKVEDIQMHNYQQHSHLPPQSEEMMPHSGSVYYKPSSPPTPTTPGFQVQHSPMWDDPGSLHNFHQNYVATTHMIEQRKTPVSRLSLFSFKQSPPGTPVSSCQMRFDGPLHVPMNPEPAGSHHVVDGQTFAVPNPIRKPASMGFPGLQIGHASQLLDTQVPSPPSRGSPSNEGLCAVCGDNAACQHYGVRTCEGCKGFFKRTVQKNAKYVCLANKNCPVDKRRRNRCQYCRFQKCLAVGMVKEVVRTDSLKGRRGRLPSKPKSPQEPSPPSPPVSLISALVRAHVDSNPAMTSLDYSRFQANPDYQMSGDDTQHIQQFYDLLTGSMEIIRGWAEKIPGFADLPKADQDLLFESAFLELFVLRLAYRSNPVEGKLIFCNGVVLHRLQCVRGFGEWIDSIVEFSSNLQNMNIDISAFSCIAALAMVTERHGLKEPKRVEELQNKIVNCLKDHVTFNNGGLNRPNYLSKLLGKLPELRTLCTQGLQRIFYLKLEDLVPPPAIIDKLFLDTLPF
Chain of Hepatocyte nuclear factor 4-alpha (Homo sapiens) (P41235 whole entry, looked up, the tested form may be a part): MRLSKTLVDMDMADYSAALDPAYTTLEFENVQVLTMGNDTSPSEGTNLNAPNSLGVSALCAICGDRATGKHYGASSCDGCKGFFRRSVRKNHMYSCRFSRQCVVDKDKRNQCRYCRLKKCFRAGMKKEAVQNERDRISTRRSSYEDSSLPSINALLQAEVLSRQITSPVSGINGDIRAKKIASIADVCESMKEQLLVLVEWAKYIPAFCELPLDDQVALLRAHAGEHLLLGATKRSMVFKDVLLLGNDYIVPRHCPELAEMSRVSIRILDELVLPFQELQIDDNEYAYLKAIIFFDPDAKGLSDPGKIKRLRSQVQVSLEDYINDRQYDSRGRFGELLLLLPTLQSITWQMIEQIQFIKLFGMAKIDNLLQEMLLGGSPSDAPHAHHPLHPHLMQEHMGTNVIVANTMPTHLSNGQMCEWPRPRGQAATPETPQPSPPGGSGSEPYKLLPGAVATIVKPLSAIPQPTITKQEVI
Chain of Cellular tumor antigen p53 (Homo sapiens) (P04637 whole entry, looked up): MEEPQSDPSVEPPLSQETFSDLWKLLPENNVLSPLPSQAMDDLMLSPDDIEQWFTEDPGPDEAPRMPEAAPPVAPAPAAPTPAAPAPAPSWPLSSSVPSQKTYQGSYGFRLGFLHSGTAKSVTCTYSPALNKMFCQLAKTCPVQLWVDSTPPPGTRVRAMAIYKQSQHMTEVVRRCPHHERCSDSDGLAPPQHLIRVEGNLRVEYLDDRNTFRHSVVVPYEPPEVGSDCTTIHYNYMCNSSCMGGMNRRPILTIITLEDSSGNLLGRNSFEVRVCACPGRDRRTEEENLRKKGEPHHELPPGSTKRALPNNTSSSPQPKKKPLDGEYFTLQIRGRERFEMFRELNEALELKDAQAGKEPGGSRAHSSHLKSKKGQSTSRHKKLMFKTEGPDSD
Chain of human RAR-related Orphan Receptor gamma (RORg), RORC (gene 6097) (P51449 whole entry, looked up, the tested form may be a part): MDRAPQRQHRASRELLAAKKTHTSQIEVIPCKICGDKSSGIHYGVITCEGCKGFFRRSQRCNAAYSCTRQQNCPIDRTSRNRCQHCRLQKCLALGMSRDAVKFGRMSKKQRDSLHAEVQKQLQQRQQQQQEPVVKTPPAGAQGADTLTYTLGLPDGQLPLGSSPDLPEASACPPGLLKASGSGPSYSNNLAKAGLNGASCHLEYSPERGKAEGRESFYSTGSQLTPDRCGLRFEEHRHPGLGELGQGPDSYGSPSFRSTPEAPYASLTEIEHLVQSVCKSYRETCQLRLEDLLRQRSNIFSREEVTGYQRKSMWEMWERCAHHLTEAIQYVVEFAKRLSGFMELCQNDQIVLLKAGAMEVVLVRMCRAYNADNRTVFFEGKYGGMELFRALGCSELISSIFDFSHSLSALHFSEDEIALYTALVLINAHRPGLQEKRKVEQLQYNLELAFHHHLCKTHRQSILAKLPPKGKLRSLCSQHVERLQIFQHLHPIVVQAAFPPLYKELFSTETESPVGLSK
Chain of human Vitamin D Receptor (VDR), VDR (gene 7421) (P11473 whole entry, looked up, the tested form may be a part): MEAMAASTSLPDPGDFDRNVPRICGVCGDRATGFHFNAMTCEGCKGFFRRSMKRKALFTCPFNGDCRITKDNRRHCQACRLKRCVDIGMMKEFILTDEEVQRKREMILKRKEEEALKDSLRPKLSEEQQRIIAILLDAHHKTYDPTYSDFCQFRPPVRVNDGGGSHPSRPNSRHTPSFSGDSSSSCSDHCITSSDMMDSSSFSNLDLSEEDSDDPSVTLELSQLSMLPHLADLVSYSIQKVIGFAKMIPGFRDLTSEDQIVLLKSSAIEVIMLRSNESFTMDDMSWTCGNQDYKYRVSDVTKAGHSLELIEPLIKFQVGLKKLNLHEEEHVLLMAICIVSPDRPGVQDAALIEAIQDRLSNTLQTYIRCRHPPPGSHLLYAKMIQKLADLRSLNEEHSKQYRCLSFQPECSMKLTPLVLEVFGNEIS
Chain of Nuclear receptor subfamily 1 group I member 2 (Homo sapiens) (O75469 whole entry, looked up, the tested form may be a part): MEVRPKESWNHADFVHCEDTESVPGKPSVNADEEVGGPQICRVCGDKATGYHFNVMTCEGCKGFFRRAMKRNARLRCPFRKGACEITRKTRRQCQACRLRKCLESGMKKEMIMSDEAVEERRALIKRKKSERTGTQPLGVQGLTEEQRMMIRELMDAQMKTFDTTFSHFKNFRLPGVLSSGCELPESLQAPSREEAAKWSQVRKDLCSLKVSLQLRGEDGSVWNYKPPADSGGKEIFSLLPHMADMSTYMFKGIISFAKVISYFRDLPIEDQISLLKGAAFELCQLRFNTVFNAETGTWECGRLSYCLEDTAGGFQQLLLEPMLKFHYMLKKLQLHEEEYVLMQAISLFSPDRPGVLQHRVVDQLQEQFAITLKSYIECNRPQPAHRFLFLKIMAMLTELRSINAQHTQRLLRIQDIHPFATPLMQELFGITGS
Chain of human Thyroid Receptor alpha (THRa1), THRA (gene 7067) (P10827 whole entry, looked up, the tested form may be a part): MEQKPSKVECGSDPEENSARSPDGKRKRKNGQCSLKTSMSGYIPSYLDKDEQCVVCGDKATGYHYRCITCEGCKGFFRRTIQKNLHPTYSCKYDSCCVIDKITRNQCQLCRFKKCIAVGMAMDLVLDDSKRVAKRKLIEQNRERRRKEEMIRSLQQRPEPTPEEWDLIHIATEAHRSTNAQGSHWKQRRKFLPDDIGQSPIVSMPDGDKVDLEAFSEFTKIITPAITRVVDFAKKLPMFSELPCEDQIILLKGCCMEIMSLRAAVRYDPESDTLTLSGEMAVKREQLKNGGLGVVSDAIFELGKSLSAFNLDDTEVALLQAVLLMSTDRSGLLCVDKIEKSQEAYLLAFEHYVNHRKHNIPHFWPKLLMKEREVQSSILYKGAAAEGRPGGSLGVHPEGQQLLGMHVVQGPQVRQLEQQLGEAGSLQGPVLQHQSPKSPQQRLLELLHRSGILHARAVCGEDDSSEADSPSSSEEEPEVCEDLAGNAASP
Chain of human RAR-related Orphan Receptor beta (RORb), RORB (gene 6096) (Q92753 whole entry, looked up, the tested form may be a part): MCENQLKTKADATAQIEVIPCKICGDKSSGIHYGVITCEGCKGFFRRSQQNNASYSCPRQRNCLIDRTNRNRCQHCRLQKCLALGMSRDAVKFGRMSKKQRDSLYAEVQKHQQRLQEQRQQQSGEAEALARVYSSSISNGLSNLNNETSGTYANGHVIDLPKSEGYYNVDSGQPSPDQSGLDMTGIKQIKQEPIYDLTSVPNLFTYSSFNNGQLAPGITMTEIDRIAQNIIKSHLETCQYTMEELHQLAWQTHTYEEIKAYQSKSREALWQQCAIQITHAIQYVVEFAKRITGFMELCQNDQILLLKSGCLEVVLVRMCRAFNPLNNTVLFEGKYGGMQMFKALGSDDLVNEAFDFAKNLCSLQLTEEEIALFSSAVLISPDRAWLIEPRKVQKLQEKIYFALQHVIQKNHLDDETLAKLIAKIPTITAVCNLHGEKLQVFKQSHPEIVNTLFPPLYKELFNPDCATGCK

A word on the AC50: it is the concentration giving half of the maximal activity seen. As to `CCCOC(=O)c1ccccc1C(=O)OCCC`, the molecule was called inactive in test [1], in [2], in test [3], in test [4], in test [5] and in [7]. Moreover, the outcome in test [8], in test [9], in test [10], in test [11], in test [12] and in test [13] was inactive. The AC50 in [6] was 70.3 µM (active).
Take `CC(=O)c1cc2c(cc1C)C(C)(C)C(C)CC2(C)C` (stereo not drawn): the figures for the AC50 in [1] and in test [16] were 179 µM (active) and 79.9 µM (active), respectively. In addition, the outcome in test [2], in test [14], in test [4], in [15], in test [9] and in test [12] was inactive. For the same molecule, in test [13], the result was inactive.
On to `O=C(O)c1cc[c]([Hg][Cl])cc1`, for which the molecule was called inactive in test [1], in [14], in test [5], in test [17], in test [18] and in test [8]. Also, the outcome in [9] and in test [11] was inactive.
Take `N#CCCCCC#N`: the outcome in [1], in test [7], in test [8], in test [11], in test [12] and in test [13] was inactive.
As for `Oc1ccc(C2(c3ccc(O)cc3)c3ccccc3-c3ccccc32)cc1`, the molecule was called inactive in [1], in test [14], in test [3], in test [5] and in test [11]. Moreover, the half-maximal activity concentration (AC50) in test [6] was 0.384 µM (active); in test [8], 34.9 µM (active); in [9] it was 0.265 µM (active); in test [10] it was 0.237 µM (active); in test [12], 74 µM (active).
For `Cl/C=C\CCl`, the molecule was classed as inactive in [19], in test [2], in test [14], in test [7], in [15] and in test [16]. Besides, in [13], the result was inactive.
`O=[N+]([O-])c1ccc(Cl)cc1`: the molecule was classed as inactive in test [2], in test [4], in [5], in test [7], in test [15] and in test [9]. For the same molecule, the molecule was called inactive in test [10], in [11], in [12], in test [16] and in test [13].
With `[N-]=[N+]=CC(=O)OC[C@H](N)C(=O)O`, the outcome in test [19], in test [1], in [14], in [3], in [5] and in test [17] was inactive. Also, the molecule was called inactive in test [15], in test [9], in test [10], in test [11], in test [12] and in test [13].
As to `Nc1ccccc1`, the result in [14], in test [3], in test [18], in test [15], in [9] and in test [16] was inactive. The outcome in test [13] was inactive.
